Where two headings read alike, the source gives them in different places.
Test system: P. berghei-ANKA-GFP-LucCON liver stage parasites in HepG2-A16-CD81EGFP cells
Settings: 48 h

Row | Structure (SMILES) | % viability (1 µM) | % viability (3 µM)
1 | COC(=O)C1=C(C)NC(C)=C(C(=O)OCCCN2CCC(c3ccccc3)(c3ccccc3)CC2)C1c1cccc([N+](=O)[O-])c1 (stereo not shown) [NCGC00163135] | 0.1886 | 0.1117
2 | COc1ccc(-c2c[n+](CC(=O)c3cccs3)c3n2CCC3)cc1 [MLS000333575] | 1.153 | 0.8461
